Data on 20 compounds can be found in PubChem BioAssay.

A short description of test [1]: antimalarial activity against Dd2 strain (AID 2302;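 active means growth inhibition above 50% at the single 2 µM test dose, taken to imply half-maximal potency below 2 µM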;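 further: 0% = DMSO untreated growth and 100% = chloroquine plus artemisinin killed control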). The settings on record: P. falciparum Dd2 in RBCs, LDH growth readout, 72 h; at 2 µM; active compounds read high.
Test [2] can be described thus: HepG2 cytotoxicity, primary screen, cytotoxicity control for P. falciparum antimalarial project, cell-based, ATP luminescence (AID 2303;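 active means inhibition above 50%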;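 further: 0% = DMSO wells and 100% = digitonin-killed cells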). The note with it: HepG2 viability, 24-48 h, at 10 µM, active compounds read high.
Test [3] addresses L-lactate dehydrogenase (Plasmodium falciparum (isolate CDC / Honduras)) (UniProt Q27743). In words: PfLDH activity inhibition – cell lysate, 3D7 strain, counter-screen for P. falciparum growth inhibition project (AID 2304).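 Further: 0% = vehicle and 100% = reference inhibitor.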 The note with it: P. falciparum 3D7 crude extract, LDH APAD/NBT absorbance; at 2 µM; active compounds read high.
Test [4] can be described thus: inhibition of 3D7 malaria parasite growth – strain 3D7 (AID 2306).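 Further: 0% = DMSO wells and 100% = chloroquine plus artemisinin control wells.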 The settings on record: P. falciparum 3D7 erythrocytic growth, LDH absorbance, 72 h; at 2 µM; active compounds read high.
Test [5] addresses Calcium-dependent protein kinase 1 (Plasmodium falciparum (isolate 3D7)) (UniProt P62344). Description: PfCDPK1 kinase inhibitors, biochemical, TCAMS library (AID 1159585; cut-off not given, nearly all actives have IC50 up to about 0.98 µM;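 further: inhibitors leave more ATP so luminescence rises with inhibition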). The note with it: recombinant PfCDPK1, Kinase-Glo ATP depletion luminescence. (In general: In Kinase-Glo more light means more ATP remaining.)
Test [6] deals with Plasmodium falciparum protein kinase 6 (PK6, PF3D7_1337100) (UniProt Q8IDW1). In words: PfPK6 kinase inhibitors, biochemical, TCAMS library (AID 1159586). The settings on record: recombinant PfPK6, Kinase-Glo ATP depletion luminescence.
Sequence of Plasmodium falciparum protein kinase 6 (PK6, PF3D7_1337100) (Q8IDW1 1-305): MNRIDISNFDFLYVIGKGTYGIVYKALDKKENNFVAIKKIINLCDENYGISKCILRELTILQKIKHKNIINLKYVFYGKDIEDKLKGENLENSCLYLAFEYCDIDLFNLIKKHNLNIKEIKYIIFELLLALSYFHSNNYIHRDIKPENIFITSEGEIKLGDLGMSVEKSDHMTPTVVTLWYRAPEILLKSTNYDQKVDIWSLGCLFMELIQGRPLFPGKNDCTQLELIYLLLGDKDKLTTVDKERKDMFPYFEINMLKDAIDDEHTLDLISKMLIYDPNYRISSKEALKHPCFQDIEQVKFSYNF
The target of test [7] is Protein kinase 7 (PK7), Plasmodium falciparum 3D7 (PF3D7_0213400) (UniProt Q7YTF7). In words: inhibition of Plasmodium PK7 catalytic activity – biochemical, TCAMS antimalarial set, Kinase-Glo luminescence (AID 1159587). The settings on record: recombinant PfPK7, Kinase-Glo ATP depletion luminescence.
Sequence of Protein kinase 7 (PK7), Plasmodium falciparum 3D7 (PF3D7_0213400) (Q7YTF7 1-343): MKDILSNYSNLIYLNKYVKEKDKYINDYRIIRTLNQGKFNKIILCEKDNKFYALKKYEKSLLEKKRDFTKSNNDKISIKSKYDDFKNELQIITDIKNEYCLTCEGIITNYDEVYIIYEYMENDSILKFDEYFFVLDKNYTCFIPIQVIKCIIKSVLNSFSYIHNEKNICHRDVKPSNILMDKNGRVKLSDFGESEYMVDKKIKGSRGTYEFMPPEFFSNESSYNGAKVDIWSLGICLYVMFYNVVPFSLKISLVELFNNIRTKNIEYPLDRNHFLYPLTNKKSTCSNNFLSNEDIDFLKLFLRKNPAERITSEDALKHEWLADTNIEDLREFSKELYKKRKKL
The target of test [8] is Calcium-dependent protein kinase 4 (Plasmodium falciparum (isolate 3D7)) (UniProt Q8IBS5). Description: PfCDPK4 kinase inhibitors, biochemical, TCAMS library (AID 1159588; cut-off not given, nearly all actives have IC50 up to about 0.91 µM). The settings on record: recombinant PfCDPK4, Kinase-Glo ATP depletion luminescence.
Sequence of Calcium-dependent protein kinase 4 (Plasmodium falciparum (isolate 3D7)) (Q8IBS5 whole entry, looked up): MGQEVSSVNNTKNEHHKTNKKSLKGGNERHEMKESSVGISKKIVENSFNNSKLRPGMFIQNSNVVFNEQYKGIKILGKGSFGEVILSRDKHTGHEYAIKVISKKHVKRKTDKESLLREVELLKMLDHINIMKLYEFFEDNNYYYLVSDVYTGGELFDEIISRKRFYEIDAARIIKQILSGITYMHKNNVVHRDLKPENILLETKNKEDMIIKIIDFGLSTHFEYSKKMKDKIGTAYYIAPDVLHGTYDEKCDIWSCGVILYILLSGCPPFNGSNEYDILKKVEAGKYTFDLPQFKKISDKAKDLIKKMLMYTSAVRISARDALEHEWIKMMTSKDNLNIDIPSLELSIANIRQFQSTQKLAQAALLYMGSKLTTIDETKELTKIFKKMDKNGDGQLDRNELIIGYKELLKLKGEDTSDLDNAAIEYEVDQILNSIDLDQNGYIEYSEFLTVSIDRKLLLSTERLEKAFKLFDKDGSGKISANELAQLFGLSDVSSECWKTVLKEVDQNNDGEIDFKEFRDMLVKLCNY

Each structure is given as a SMILES string. A number with no mark means an inactive call. For some of these results: Potency and affinity values are given separately. Activity calls are given as the source filed them. Unless noted, how the calls were made is not given here.

Sequence of Calcium-dependent protein kinase 1 (Plasmodium falciparum (isolate 3D7)) (P62344 whole entry, looked up): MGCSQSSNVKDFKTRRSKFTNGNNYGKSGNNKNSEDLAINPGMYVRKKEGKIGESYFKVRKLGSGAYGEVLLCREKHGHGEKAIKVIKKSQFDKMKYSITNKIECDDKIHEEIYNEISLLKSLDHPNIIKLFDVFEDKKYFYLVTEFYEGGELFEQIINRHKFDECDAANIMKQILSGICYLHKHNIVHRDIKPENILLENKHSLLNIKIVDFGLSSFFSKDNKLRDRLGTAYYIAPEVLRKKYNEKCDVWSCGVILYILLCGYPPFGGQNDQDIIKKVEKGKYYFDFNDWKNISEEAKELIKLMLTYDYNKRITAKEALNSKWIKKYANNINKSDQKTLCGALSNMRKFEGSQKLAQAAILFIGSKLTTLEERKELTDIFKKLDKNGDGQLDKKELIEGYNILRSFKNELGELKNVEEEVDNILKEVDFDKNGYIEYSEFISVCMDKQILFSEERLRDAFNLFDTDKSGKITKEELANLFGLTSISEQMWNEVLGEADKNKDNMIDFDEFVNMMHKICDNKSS
Sequence of L-lactate dehydrogenase (Plasmodium falciparum (isolate CDC / Honduras)) (Q27743 whole entry, looked up): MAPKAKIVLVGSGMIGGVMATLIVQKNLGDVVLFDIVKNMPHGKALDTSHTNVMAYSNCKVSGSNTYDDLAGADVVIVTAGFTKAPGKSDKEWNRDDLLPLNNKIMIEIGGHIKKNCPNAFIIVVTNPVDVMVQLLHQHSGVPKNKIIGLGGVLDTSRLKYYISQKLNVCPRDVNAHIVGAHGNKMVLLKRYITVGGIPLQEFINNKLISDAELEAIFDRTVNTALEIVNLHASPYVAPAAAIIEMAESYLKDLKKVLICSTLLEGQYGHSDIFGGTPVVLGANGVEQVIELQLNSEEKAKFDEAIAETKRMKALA

Regarding `CC(C)N(Cc1ccc(-c2ccc(C(F)(F)F)cc2)cc1)C(=O)Cn1c(SCc2cccc(F)c2F)cc(=O)c2cc(CN3CCCCC3)ccc21`, the growth inhibition in test [1] was 59% (active); in test [4], 103% (active). In addition, the figures for the inhibition in test [2] and in test [3] were 97% (active) and -8%, respectively. Also, the outcome in test [5], in test [6], in test [7] and in test [8] was inactive.
Consider `O=c1cc(NCCCNCc2cc(Cl)cc(Cl)c2OCc2ccc(Cl)cc2)[nH]c2ccccc12`, for which the growth inhibition in test [1] was 53% (active); in test [4], 98% (active). The values for the inhibition in test [2] and in test [3] were 6% and 3%, respectively. Besides, the outcome in test [5], in test [6], in test [7] and in test [8] was inactive.
In the case of `CC(C)COc1ccc(Cl)cc1Cc1nc(-c2nc3ccc(CN4CCN(C)CC4)cc3[nH]2)co1`, the results for the growth inhibition in test [1] and in test [4] were 57% (active) and 101% (active), respectively. Besides, the inhibition in test [2] is 5%; in test [3], 7%. Further, the outcome in test [5], in test [6], in test [7] and in test [8] was inactive.
For the compound `COc1ccccc1CNC(=O)CCn1c(=O)[nH]c2ccsc2c1=O`, the results for the growth inhibition in test [1] and in test [4] were 75% (active) and 85% (active), respectively. Also, the inhibition in test [2] was -5%; in test [3], -7%. For the same compound, the result in test [5], in test [6], in test [7] and in test [8] was inactive.
For `CCC(CC)(CCC#N)CN(C[C@@H](O)[C@H](Cc1ccccc1)NC(=O)OC(C)(C)C)S(=O)(=O)c1ccc(OC)cc1`, the growth inhibition in test [1] is 66% (active); in test [4], 82% (active). Besides, the inhibition was -12% in test [2] and 0% in test [3]. Moreover, the outcome in test [5], in test [6], in test [7] and in test [8] was inactive.
For the compound `Oc1ccc(Cl)cc1-c1cc(C(F)(F)F)nc(-c2ccccc2)n1`, the growth inhibition in test [1] is 92% (active); in test [4], 99% (active). Moreover, the inhibition in test [2] is 20%; in test [3] it was 3%. Further, the result in test [5], in test [6], in test [7] and in test [8] was inactive.
Consider `Cc1ccc(-c2nc(N3CCN(C(=O)c4ccco4)CC3)c3ccc(Cl)cc3n2)cc1`, for which the growth inhibition in test [1] was 78% (active); in test [4] it was 90% (active). Further, the inhibition in test [2] was 17%; in test [3] it was 3%. The outcome in test [5], in test [6], in test [7] and in test [8] was inactive.
With `Cc1nc2ccc(/C=C/C(=O)NC3CCC(CCN4CCc5ccc(C#N)cc5CC4)CC3)cc2[nH]1` (stereo not given), the growth inhibition in test [1] was 21%; in test [4] it was 88% (active). In addition, the values for the inhibition in test [2] and in test [3] were 7% and -2%, respectively. Moreover, the outcome in test [5], in test [6], in test [7] and in test [8] was inactive.
As to `CN(C)c1ccc(C=Cc2ccc3ccccc3n2)c(Cl)c1`, the growth inhibition in test [1] was 95% (active); in test [4], 94% (active). Also, the results for the inhibition in test [2] and in test [3] were 59% (active) and 1%, respectively. Moreover, the result in test [5], in test [6], in test [7] and in test [8] was inactive.
Turning to `CN(C)C(=S)N=Nc1c(O)[nH]c2ccc(OC(F)(F)F)cc12`, the growth inhibition in test [1] was 52% (active); in test [4] it was 93% (active). The inhibition in test [2] is 36%; in test [3], 3%. The outcome in test [5], in test [6], in test [7] and in test [8] was inactive.
For the compound `Cc1cc(C(=O)CN2C(=O)NC3(CCOc4ccccc43)C2=O)c(C)n1Cc1ccc(F)cc1` (stereo not given), the values for the growth inhibition in test [1] and in test [4] were 84% (active) and 95% (active), respectively. The inhibition in test [2] was 1%; in test [3], 0%. Besides, the result in test [5], in test [6], in test [7] and in test [8] was inactive.
Regarding `O=C(c1ccc(O)c(-c2cc(Cl)cc(Cl)c2)c1)N1CCCC1`, the growth inhibition in test [1] is 57% (active); in test [4], 90% (active). Also, the inhibition in test [2] was 3%; in test [3] it was -6%. The result in test [5], in test [6], in test [7] and in test [8] was inactive.
For the compound `OCCN1CCN(C2Cc3ccc(F)cc3Sc3ccc(Cl)cc32)CC1` (stereo not given), the values for the growth inhibition in test [1] and in test [4] were 26% and 98% (active), respectively. The results for the inhibition in test [2] and in test [3] were 56% (active) and 3%, respectively. Further, the outcome in test [5], in test [6], in test [7] and in test [8] was inactive.
In the case of `Cc1cccc(NC(=O)Nc2ccc(I)c(OCCN(C)C)c2)c1C`, the growth inhibition is 17% in test [1] and 96% (active) in test [4]. The inhibition in test [2] is 13%; in test [3] it was 1%. Besides, the result in test [5], in test [6], in test [7] and in test [8] was inactive.
Turning to `CCOC(=O)c1ccc(NC(=O)N[C@H]2CCN(CCCCCNC(=O)/C=C/c3ccc(Cl)c(Cl)c3)C2)cc1`, the values for the growth inhibition in test [1] and in test [4] were 1% and 98% (active), respectively. In addition, the inhibition in test [2] is 21%; in test [3], -4%. The outcome in test [5], in test [6], in test [7] and in test [8] was inactive.
Turning to `CC(C)(C)OC(=O)Cn1cnc2cc(NC(=O)c3cc([N+](=O)[O-])cc([N+](=O)[O-])c3)ccc21`, the growth inhibition was 97% (active) in test [1] and 100% (active) in test [4]. Moreover, the inhibition is 11% in test [2] and 5% in test [3]. The outcome in test [5], in test [6], in test [7] and in test [8] was inactive.
On to `Fc1ccc2nc(-c3ccc(-c4cccc(CN5CCN(CCN6CCOCC6)CC5)c4)cc3)[nH]c2c1`, for which the values for the growth inhibition in test [1] and in test [4] were 100% (active) and 101% (active), respectively. In addition, the figures for the inhibition in test [2] and in test [3] were 35% and 4%, respectively. In addition, the outcome in test [5], in test [6], in test [7] and in test [8] was inactive.
Regarding `COc1ccc2nccc([C@@H](O)CN3CCC(NC(=O)C(c4cc5ccccc5s4)N4CC(C)OC(C)C4)CC3)c2c1` (stereo not given in full), the growth inhibition in test [1] is 44%; in test [4], 93% (active). Besides, the results for the inhibition in test [2] and in test [3] were 12% and -6%, respectively. Besides, the outcome in test [5], in test [6], in test [7] and in test [8] was inactive.
For `CN(C)Cc1cccc(-c2ccc(NC(=O)c3ccc4c(=O)n(CCN5CCCCC5)cnc4c3)cc2)c1`, the growth inhibition in test [1] was 67% (active); in test [4] it was 101% (active). The inhibition is 23% in test [2] and -1% in test [3]. Further, the result in test [5], in test [6], in test [7] and in test [8] was inactive.
As to `O=c1cc(-c2cccc(C(F)(F)F)c2)nc(Nc2ccc(Cl)c(Cl)c2)[nH]1`, the growth inhibition in test [1] and in test [4] was 97% (active) each time. For the same compound, the values for the inhibition in test [2] and in test [3] were 57% (active) and -2%, respectively. The outcome in test [5], in test [6], in test [7] and in test [8] was inactive.

The term inhibition denotes the change of the read-out against control, counted positive when it falls.
